# According to the supplement of paper PMC6555819:
# Legend:
# Assay in all cases: PBM binding z-score (relative to random genomic background probes); higher = stronger binding; sequences stand for … in GC…GCGATTGACAGCGTAGAATGAAGG
# [1] = tested on: FXR:RXRa (NR concentration 270 nM, RXRa partner concentration 90 nM)
# Summary of the method: (§1)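 Binding z-scores take random background probes as their reference. They come from custom Agilent 4×180K protein-binding microarrays incubated 1 h with ligand-free nuclear receptor dimers, with antibodies against each partner (one per run) detecting binding. Scanned fluorescence was regression-normalized.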
# [2] = tested on: LXRa:RXRa (NR concentration 270 nM, RXRa partner concentration 90 nM)
# Summary of the method: as §1
# [3] = tested on: LXRa homodimer (NR concentration 270 nM)
# Summary of the method: as §1
# [4] = tested on: LXRb:RXRa (NR concentration 270 nM, RXRa partner concentration 90 nM)
# Summary of the method: as §1
# [5] = tested on: LXRb homodimer (NR concentration 270 nM)
# Summary of the method: as §1
# [6] = tested on: PPARa:RXRa (NR concentration 270 nM, RXRa partner concentration 90 nM)
# Summary of the method: as §1
# [7] = tested on: PPARg:RXRa (NR concentration 180 nM, RXRa partner concentration 90 nM)
# Summary of the method: as §1
# [8] = tested on: PPARg:RXRa 270nM:90nM, anti-RXR (NR concentration 270 nM, RXRa partner concentration 90 nM)
# Summary of the method: as §1
# [9] = tested on: PPARg:RXRa 30nM:10nM, anti-RXR (NR concentration 30 nM, RXRa partner concentration 10 nM)
# Summary of the method: as §1
# [10] = tested on: PPARg:RXRa 90nM:30nM, anti-RXR (NR concentration 90 nM, RXRa partner concentration 30 nM)
# Summary of the method: as §1
# [11] = tested on: PPARg:RXRa DBDmut IVT, anti-RXR (DBD mutation: RXRa K156A/R161A, NR concentration 270 nM, RXRa partner concentration 90 nM)
# Summary of the method: as §1
# [12] = tested on: PPARg:RXRa IVT, anti-PPARg (NR concentration 270 nM, RXRa partner concentration 90 nM)
# Summary of the method: as §1
# [13] = tested on: PPARg DBDmut:RXRa IVT, anti-PPARg (DBD mutation: PPARg1 K132A/R137A, NR concentration 270 nM, RXRa partner concentration 90 nM)
# Summary of the method: as §1
# [14] = tested on: PPARg DBDmut IVT, anti-PPARg (DBD mutation: PPARg1 K132A/R137A, NR concentration 270 nM)
# Summary of the method: as §1
# [15] = tested on: PPARg homodimer (NR concentration 180 nM)
# Summary of the method: as §1
# [16] = tested on: PXR:RXRa (NR concentration 270 nM, RXRa partner concentration 90 nM)
# Summary of the method: as §1
# [17] = tested on: PXR homodimer (NR concentration 270 nM)
# Summary of the method: as §1
# [18] = tested on: RARa:RXR (NR concentration 270 nM, RXRa partner concentration 90 nM)
# Summary of the method: as §1
# [19] = tested on: RARa homodimer (NR concentration 270 nM)
# Summary of the method: as §1
# [20] = tested on: RARb:RXRa (NR concentration 270 nM, RXRa partner concentration 90 nM)
# Summary of the method: as §1
Sequence,PBM binding z-score [1],PBM binding z-score [2],PBM binding z-score [3],PBM binding z-score [4],PBM binding z-score [5],PBM binding z-score [6],PBM binding z-score [7],PBM binding z-score [8],PBM binding z-score [9],PBM binding z-score [10],PBM binding z-score [11],PBM binding z-score [12],PBM binding z-score [13],PBM binding z-score [14],PBM binding z-score [15],PBM binding z-score [16],PBM binding z-score [17],PBM binding z-score [18],PBM binding z-score [19],PBM binding z-score [20]
CCTCGGAGGACAACAGGAGGTCAAAGCTGCCAGA,2.61,4.28,5.15,3.51,0.0871,3.68,1.17,1.56,-0.109,0.958,0.133,1.07,-0.509,-2.06,2.31,4.04,1.35,4.12,0.524,3.25
CCTACTGGGCCACGTAAGGTCATTGATTCAGTGA,3.42,5.12,3.52,3.3,-0.468,3.47,3.29,3.76,0.808,2.54,5.56,5.43,0.00703,-0.733,1.14,4.38,1.49,3.25,0.62,3.02
TGAATGACGTTAAAGATCAGGGAACGTGGCGTCG,-0.238,-0.18,-0.178,-0.538,0.178,-0.0143,0.989,1.26,0.931,1.28,-1.13,0.0329,0.97,0.284,-0.272,-0.444,-0.0558,-0.209,0.184,-0.171
GATACAGGGTCAATGCCAGAGTACGCGTATTGAT,6.02,3.64,-0.0445,3.44,-0.0572,5.2,4.79,4.33,1.52,2.95,2.46,3.45,0.722,0.999,1.86,2.96,0.00137,3.59,0.532,4.19
CCTTACGGGTCAAGGTTGTAGCACGGGTGGTACG,4.89,3.37,-0.181,2.48,-0.0387,4.68,4.01,4.21,1.2,3,0.974,3.06,0.572,-0.462,1.93,2.61,-0.423,3.82,-0.14,3.86
CCTACGGGGCCAAGGTCATTGATCAGTCAAAGCA,3.57,3.06,0.732,2.94,-0.542,3.79,2.83,3.73,1.3,2.88,0.0794,1.73,-1.66,-0.738,2.31,3.58,0.818,3.78,-0.181,3.57
ATCGTAAGGTCGTGAGGTGAGTATACAGAAAGGC,3.26,2.69,-0.00472,2.14,0.775,3.87,1.99,2.39,0.777,1.55,0.0684,1.65,1.19,1.05,1.4,2.22,0.545,3.29,0.99,3.11
TCTGCTATGTCAACGATGGTCAGCTAATCTGCTA,-0.367,-0.339,-1.07,-0.513,-0.553,-0.269,-0.313,0.46,1.01,0.668,0.814,-0.00611,0.00527,-0.18,-1.25,-0.217,-1.19,-0.446,-1.27,0.575
GCTGCTAGGTCAACTGAGGGTCAGCTAAAGCTCG,5.12,4.47,1.48,3.45,0.289,4.35,3.55,4.15,0.901,2.72,4.93,4.17,-0.389,-0.635,4.56,4.5,-0.492,5.93,0.262,4.83
TCTGCTGGGTCAACGATGGTCAGCTAATCTGCTA,2.59,1.95,-0.835,1.16,-0.168,3.19,1.92,2.57,1.69,2.14,3.36,3.7,1.06,0.239,0.518,1.46,-1.34,2.07,-1.24,3.6
TAGCATAGGTCATGCGGGCCAGTATAGTGTCGGC,5.29,5.13,0.874,3.33,-0.127,5.22,4.08,4.44,0.97,3.18,1,2.48,0.261,-0.165,1.08,2.83,0.0553,3.38,-0.53,4.13
TCTGCTTGGTCAACGATGGTCAGCTAATCTGCTA,-0.224,-0.219,-0.946,-0.549,-0.202,0.184,-0.488,0.665,1.65,0.96,0.689,0.425,0.225,-0.53,-0.633,-0.0602,-0.841,0.401,-1.62,1.17
CCTACTGTGCCATTCAGAGGTCATTGATCATATG,2.84,4.75,6.87,4.59,1.67,3.96,1.74,2.71,0.936,1.83,3.76,3.54,0.945,0.536,2.73,4.89,2.63,4.4,1.62,3.08
